The values below come from PubChem BioAssay (Tox21).

Inconclusive results are not listed. The source made the active and inactive calls. Calls follow the shape of the full dose curve.
% is scaled to controls: 0 for no effect and ±100 for the full control effect.

Sequence of Thyrotropin receptor (Homo sapiens) (P16473 whole entry, looked up): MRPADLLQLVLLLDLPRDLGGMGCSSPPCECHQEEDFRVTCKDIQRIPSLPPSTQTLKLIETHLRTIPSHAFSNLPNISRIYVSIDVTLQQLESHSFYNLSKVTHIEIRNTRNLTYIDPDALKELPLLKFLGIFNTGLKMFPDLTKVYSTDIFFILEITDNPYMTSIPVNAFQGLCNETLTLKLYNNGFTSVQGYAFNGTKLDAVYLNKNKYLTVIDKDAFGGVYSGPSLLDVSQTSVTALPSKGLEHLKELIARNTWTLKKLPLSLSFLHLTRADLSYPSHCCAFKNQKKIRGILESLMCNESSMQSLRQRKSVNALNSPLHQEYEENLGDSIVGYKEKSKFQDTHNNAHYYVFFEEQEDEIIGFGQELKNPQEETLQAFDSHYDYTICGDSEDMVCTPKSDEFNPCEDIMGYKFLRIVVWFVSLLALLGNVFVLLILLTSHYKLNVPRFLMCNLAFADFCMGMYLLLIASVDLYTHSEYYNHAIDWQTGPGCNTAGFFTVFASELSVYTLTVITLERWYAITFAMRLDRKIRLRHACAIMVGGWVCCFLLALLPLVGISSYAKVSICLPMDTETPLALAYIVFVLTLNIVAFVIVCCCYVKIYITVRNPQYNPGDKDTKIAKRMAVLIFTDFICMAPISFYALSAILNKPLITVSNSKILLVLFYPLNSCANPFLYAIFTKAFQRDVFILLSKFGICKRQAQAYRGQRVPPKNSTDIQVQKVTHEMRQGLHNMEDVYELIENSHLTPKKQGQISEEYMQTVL

The experiment concerns the target Thyrotropin receptor (Homo sapiens) (UniProt P16473). The experiment in a line: qHTS assay to identify small molecule agonists of the thyroid stimulating hormone receptor (TSHR) signaling pathway (AID 1224843). Also: nearly all actives have a fitted effect of over 45% in size. Particulars: TSHR-HEK293 cells, cAMP HTRF, agonist mode, 30 min; series mostly up to 92.4 µM; activation: at the top concentration. In a few lines: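 Steps: seed 800 TSHR-HEK293 cells per well; add test compound and hold 30 min at ambient temperature; dispense cAMP-d2 then anti-cAMP cryptate; incubate 1 h at ambient; measure fluorescence intensity.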
In the case of `CCOC(=O)c1ccc(NC(=O)CN2CCCCC2)cc1`, the “activation” value was -0.641% [at 42.5 µM] (inactive).
`C[C@@H]1[C@H](O)[C@@H](C)/C=C/C=C\C=C\C=C\C=C\C=C\C=C\[C@H](O[C@@H]2O[C@H](C)[C@@H](O)[C@H](N)[C@@H]2O)C[C@@H]2O[C@](O)(C[C@@H](O)C[C@@H](O)[C@H](O)CC[C@@H](O)C[C@@H](O)CC(=O)O[C@H]1C)C[C@H](O)[C@H]2C(=O)O` (stereo in doubt): the “activation” value was 0.415% (inactive).
As for `CCOc1ncc(F)c(=O)[nH]1`, the “activation” value was 5.43% [at 42.5 µM] (inactive).
As for `CC1CCC(C(C)CS)CC1S` (configuration not stated), the “activation” value was -9.67% (inactive).
For the compound `O=CNNC=O`, the “activation” value is -2.19% (inactive).
Consider `CC[C@H]1OC(=O)[C@H](C)[C@@H](O[C@H]2C[C@@](C)(OC)[C@@H](O)[C@H](C)O2)[C@H](C)[C@@H](O[C@@H]2O[C@H](C)C[C@H](N(C)C)[C@H]2O)[C@](C)(O)C[C@@H](C)/C(=N\OCOCCOC)[C@H](C)[C@@H](O)[C@]1(C)O`, for which the “activation” value was -21.7% [at 42.5 µM] (inactive).
Then `O=C(/C=C/c1ccc([N+](=O)[O-])cc1)c1ccccc1`, with 1.8% (inactive); and `Nc1nc(-c2ccc([N+](=O)[O-])cc2)cs1`, with -0.0313% (inactive).
To `Cc1oc(=O)oc1COC(=O)[C@@H]1N2C(=O)[C@@H](NC(=O)[C@H](N)c3ccccc3)[C@H]2SC1(C)C` belongs 0.13% [at 42.5 µM] (inactive); to `C1=CCC2CC=CC2C1` (configuration not stated), 15.2% (inactive).
Consider `COc1cc(OC)c2ccc(=O)oc2c1`, for which the “activation” value is -1.72% (inactive).
Then `CC(C)C1CCC(C(=O)N[C@H](Cc2ccccc2)C(=O)O)CC1` (some centres not stated), with -0.867% [at 42.5 µM] (inactive).
To `CCCCCCOC(=O)CCCCC` belongs -0.917% (inactive).
For the compound `C[C@@H]1C[C@H]2[C@@H]3CCC4=CC(=O)C=C[C@]4(C)[C@@]3(F)[C@@H](O)C[C@]2(C)[C@@]1(O)C(=O)COP(=O)(O)O`, the “activation” value is -2.83% (inactive).
As for `CCCCCCCCCCCCCCCC(=O)OCC`, the “activation” value was 3.08% (inactive).
To `CC(=O)NNC(C)=O` belongs -0.452% (inactive); to `CCC(CO)(CO)CO`, -5.74% (inactive).
For `COc1ccc(-n2nc(C(F)F)cc2-c2ccc(S(C)=O)cc2)cc1` (configuration not stated), the “activation” value was 4.68% (inactive).
To `O=C(O)c1cc(Cl)cc(Cl)c1O` belongs -4.54% (inactive); to `C=CC(=O)NC(C)C`, -23.7% (inactive); to `CC(=O)OCCC(C)CC(C)(C)C` (configuration not stated), 6.12% (inactive).
As for `CCCCC(CC)COS(=O)(=O)O` (configuration not stated), the “activation” value is 1.62% (inactive).
`COC(C)(C)OC`: the “activation” value is -0.268% (inactive).
With `Cc1ccc(S(=O)(=O)NC(=O)NC2CCCCC2)cc1`, the “activation” value is 0.817% [at 42.5 µM] (inactive).
To `CC1=CC[C@@]23C[C@@H]1C(C)(C)[C@@H]2CC[C@H]3C` belongs 16.1% (inactive); to `CCCCCCC(O)CCOC(C)=O` (configuration not stated), -3.73% [at 240 µM] (inactive).
Then `CC(=O)C(=O)CC(C)C`, with 2.34% (inactive); and `O=C(O)CCS`, with 5.32% (inactive); and `CC(=O)c1ccc[nH]1`, with 1.68% (inactive).
Then `CC(C)(O)CCc1ccccc1`, with 0.202% (inactive).
`COc1ccc(C)cc1`: the “activation” value is -2.79% (inactive).
To `CCN(CC)C(=O)N1CCN(C)CC1` belongs 3.39% [at 42.5 µM] (inactive).
